Test results taken from PubChem BioAssay (NCI).
About 83,000 compounds went through this panel and 20% of them were active in at least one assay; those are over-represented in the sample as a whole.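 Each cell line was grown in a 96-well plate and treated with one concentration of compound for 48 hours. Values below 10 were considered active.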 Active and inactive are the calls of the source.

Columns and labels:
Experiment in all cases: NCI-60 one-dose screen, 48 h (100 = growth as untreated, 0 = no growth, -100 = all killed)
Conditions in all cases: 10 µM
HOP-92 NSCLC = tested on: HOP-92 NSCLC
K-562 leukemia = tested on: K-562 leukemia
RXF 393 renal = tested on: RXF 393 renal
SK-MEL-2 melanoma = tested on: SK-MEL-2 melanoma
SN12C renal = tested on: SN12C renal
TK-10 renal = tested on: TK-10 renal
CAKI-1 renal = tested on: CAKI-1 renal
RPMI-8226 leukemia = tested on: RPMI-8226 leukemia
OVCAR-3 ovarian = tested on: OVCAR-3 ovarian
BT-549 breast = tested on: BT-549 breast
MDA-MB-435 melanoma = tested on: MDA-MB-435 melanoma
HCC-2998 colon = tested on: HCC-2998 colon
UACC-257 melanoma = tested on: UACC-257 melanoma

Measured: growth

CC(C)(O)/C=C/C(=O)[C@](C)(O)[C@H]1[C@H](O)C[C@@]2(C)[C@H]3CC=C4[C@@H](C[C@H](O)C(=O)C4(C)C)[C@]3(C)C(=O)C[C@]12C
inactive: K-562 leukemia 12.1% | HCC-2998 colon 36.1%
active: HOP-92 NSCLC -36.4% | RXF 393 renal -35.3% | SK-MEL-2 melanoma -28.2% | SN12C renal 9.22% | TK-10 renal -33% | CAKI-1 renal -60.5% | RPMI-8226 leukemia 3.64% | OVCAR-3 ovarian 1% | BT-549 breast -24.5% | MDA-MB-435 melanoma 9.08%

CC1=C[C@H]2O[C@@H]3C[C@H]4OC(=O)/C=C\C=C\[C@H]([C@@H](C)O)OCC/C(C)=C/C(=O)OC[C@@]2(CC1)[C@]4(C)[C@]31CO1
active: HOP-92 NSCLC -19.1% | K-562 leukemia -6.8% | RXF 393 renal -70.5% | SK-MEL-2 melanoma -61.1% | SN12C renal -16.1% | TK-10 renal -24.5% | RPMI-8226 leukemia -30.5% | OVCAR-3 ovarian -19.2% | BT-549 breast -28.6% | MDA-MB-435 melanoma -83.5% | HCC-2998 colon -55.6%

CC1=C(CCC=NNC(N)=O)C2=C(C)C3(CC3)[C@@](C)(O)C(=O)C2=C1
inactive: K-562 leukemia 54.7% | RPMI-8226 leukemia 59.8%
active: RXF 393 renal -93.6% | UACC-257 melanoma -62.1% | SN12C renal 1.73% | TK-10 renal -9.84% | CAKI-1 renal 0.975% | BT-549 breast -93.5% | MDA-MB-435 melanoma -27.9% | HCC-2998 colon -73.2%

C/C=C\C(=O)O[C@@H]1CC2O[C@@H]3C=C(C)C(=O)C[C@]3(C)[C@]1(C)[C@]21CO1
active: HOP-92 NSCLC -17.5% | K-562 leukemia -6.67% | RXF 393 renal -31.6% | SK-MEL-2 melanoma -43.2% | SN12C renal -6.14% | TK-10 renal -19.4% | RPMI-8226 leukemia -31.2% | OVCAR-3 ovarian -3.17% | BT-549 breast -22.8% | MDA-MB-435 melanoma -34.3% | HCC-2998 colon -23.5%

COc1cc(OC)c(S(=O)(=O)N(CCCl)CCCl)cc1C(=O)/C=C/c1ccc(Cl)cc1
inactive: HOP-92 NSCLC 81.7% | K-562 leukemia 47.1% | RXF 393 renal 45.3% | UACC-257 melanoma 73.6% | SK-MEL-2 melanoma 93% | SN12C renal 86% | TK-10 renal 177% | CAKI-1 renal 65.7% | OVCAR-3 ovarian 69.9% | BT-549 breast 53% | MDA-MB-435 melanoma 33.1% | HCC-2998 colon 96.8%
active: RPMI-8226 leukemia 4.74%
